According to PubChem BioAssay (NCI):
This is part of a sample that, as a whole, favours compounds with a hit. Of some 79,000 tested, about 15% had one in any assay. A number with no mark means an inactive call. Calls of active or inactive are those of the source. No stated cut-off is given here; in the data, active means growth inhibition above about 70%; inactive means the rest.

Key:
[1] = NCI Yeast Anticancer Drug Screen. Data for the rad52 strain (AID 147);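 further: 0% = growth of vehicle-treated control cultures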; conditions: S. cerevisiae rad52 mutant growth inhibition, hits give high values
In short: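 The repair-mutant yeast strain was incubated with compounds, then growth was read and inhibition derived relative to vehicle.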

[2] = NCI Yeast Anticancer Drug Screen. Data for the wt1 strain (AID 149);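 further: 0% = growth of vehicle-treated wt1 cultures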; conditions: S. cerevisiae wt1 strain (SPY 50644) growth inhibition, hits give high values
In short: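 The wt1 strain was treated with compounds, and growth was compared with vehicle-treated cultures to give inhibition.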

[3] = NCI Yeast Anticancer Drug Screen. Data for the rad50EPP+ strain (AID 151);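 further: 0% = growth of vehicle-treated control cultures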; conditions: S. cerevisiae rad50 mutant strain, hits give high values
In short: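 Vehicle-normalised growth inhibition; rad50EPP+ yeast strain, altered in DNA damage repair, compound-treated.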

[4] = NCI Yeast Anticancer Drug Screen. Data for the mgt1 strain (AID 153); conditions: S. cerevisiae mgt1 mutant growth inhibition, hits give high values
In short: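 Vehicle-normalized growth inhibition is determined in mgt1 yeast, a strain selected for a defined alteration in DNA repair or cell cycle control.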

[5] = NCI Yeast Anticancer Drug Screen. Data for the rad50 strain (AID 155);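 further: 0% = growth of vehicle-only cultures of the same strain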; conditions: S. cerevisiae rad50 strain growth inhibition, hits give high values
In short: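 Cells are treated with compound, grown, and their growth is then scored against vehicle-only cultures of the same repair-deficient yeast strain.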

[6] = NCI Yeast Anticancer Drug Screen. Data for the mec2-1 strain (AID 157); conditions: S. cerevisiae mec2-1 strain, hits give high values
In short: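 Mutant yeast (mec2-1) grown with compound; growth inhibition relative to vehicle control reported.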

[7] = NCI Yeast Anticancer Drug Screen. Data for the rad14 strain (AID 159);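 further: 0% = growth of vehicle-treated control cultures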; conditions: S. cerevisiae rad14 strain growth inhibition, hits give high values
In short: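 Readout: yeast growth inhibition, referenced to vehicle-only cultures. Strain bears a defined alteration in DNA damage repair.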

[8] = NCI Yeast Anticancer Drug Screen. Data for the sgs1 mgt1 strain (AID 161);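 further: 0% = growth of cultures given vehicle only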; conditions: S. cerevisiae sgs1 mgt1 strain, hits give high values
In short: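 Compounds are added to genetically altered yeast, and growth is compared with cultures given vehicle alone to give percent inhibition.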

[9] = NCI Yeast Anticancer Drug Screen. Data for the CLN2oe strain (AID 163);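 further: 0% = growth of vehicle-only control cultures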; conditions: S. cerevisiae CLN2oe strain, hits give high values
In short: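 Compounds are applied to yeast harbouring a defined cell-cycle control change; reduced growth compared with vehicle-treated controls gives the value.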

[10] = NCI Yeast Anticancer Drug Screen. Data for the cln2 rad14 strain (AID 165);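 further: 0% = growth equal to vehicle treated cultures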; conditions: S. cerevisiae cln2 rad14 strain, hits give high values
In short: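 Readout is yeast growth inhibition versus vehicle-treated controls, using a strain with cln2 and rad14 alterations exposed to compound.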

[11] = NCI Yeast Anticancer Drug Screen. Data for the bub3 strain (AID 167); conditions: S. cerevisiae bub3 mutant strain, hits give high values
In short: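 Part of a panel of yeast mutants defective in DNA damage repair or cell cycle regulation. Each strain is grown with compound, and inhibition is calculated relative to solvent-treated cultures.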

[12] = NCI Yeast Anticancer Drug Screen. Data for the wt2 strain (AID 169);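 further: 0% = growth of vehicle-treated yeast cultures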; conditions: S. cerevisiae wt2 strain growth inhibition, hits give high values
In short: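 Against vehicle-treated controls, the growth of yeast exposed to each compound was compared, and the inhibition was recorded.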

[13] = NCI Yeast Anticancer Drug Screen. Data for the mlh1 strain (AID 171);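 further: 0% = growth of vehicle-treated control cultures of the same strain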; conditions: S. cerevisiae mlh1 strain growth inhibition, hits give high values
In short: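 Measured: yeast growth. Reference: vehicle-treated controls. Organism: strain with a defined alteration affecting DNA damage repair or cell cycle control, treated with compound.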

[14] = NCI Yeast Anticancer Drug Screen. Data for the sgs1 strain (AID 173);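 further: 0% = growth of vehicle-only control cultures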; conditions: S. cerevisiae sgs1 mutant, hits give high values
In short: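 Each compound was added to cultures of the altered yeast strain. Growth was recorded, and inhibition was derived by comparison with vehicle controls.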

[15] = NCI Yeast Anticancer Drug Screen. Data for the mlh1 rad18 strain (AID 175); conditions: S. cerevisiae mlh1 rad18 strain growth inhibition, hits give high values
In short: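 Genetically defined yeast (DNA repair-deficient) exposed to compounds; growth inhibition determined relative to vehicle.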

[16] = NCI Yeast Anticancer Drug Screen. Data for the rad18 strain (AID 177); conditions: S. cerevisiae rad18 mutant growth inhibition, hits give high values
In short: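 Vehicle-treated cultures served as the baseline for scoring compound-induced growth inhibition in DNA-repair-mutant yeast.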

[17] = at 5.0 µM (retest, dose inferred, filed as 0.5)
[18] = at 50.0 µM (retest, dose inferred, filed as 5.0)

## CCN(CC)CCOc1cc(C)c2cc(Cc3ccccc3)ccc2n1
[1]; at 1.2 µM
  growth inhibition: -1%
[1]; at 3.7 µM
  growth inhibition: 2%
[1]; at 11.0 µM
  growth inhibition: 2%
[1]; at 33.0 µM
  growth inhibition: 18%
[1]; at 100.0 µM
  growth inhibition: 82% (active)
[2]; at 1.2 µM
  growth inhibition: 0%
[2]; at 3.7 µM
  growth inhibition: 1%
[2]; at 11.0 µM
  growth inhibition: -1%
[2]; at 33.0 µM
  growth inhibition: 3%
[2]; at 100.0 µM
  growth inhibition: 71% (active)
[3]; at 1.2 µM
  growth inhibition: 0%
[3]; at 3.7 µM
  growth inhibition: 0%
[3]; at 11.0 µM
  growth inhibition: 3%
[3]; at 33.0 µM
  growth inhibition: 7%
[3]; at 100.0 µM
  growth inhibition: 31%
[4]; at 1.2 µM
  growth inhibition: 2%
[4]; at 3.7 µM
  growth inhibition: 5%
[4]; at 11.0 µM
  growth inhibition: 10%
[4]; at 33.0 µM
  growth inhibition: 35%
[4]; at 100.0 µM
  growth inhibition: 98% (active)
[5]; at 1.2 µM
  growth inhibition: -40%
[5]; at 3.7 µM
  growth inhibition: -2%
[5]; [17]
  growth inhibition: 7%
[5]; at 11.0 µM
  growth inhibition: -1%
[5]; at 33.0 µM
  growth inhibition: 13%
[5]; [18]
  growth inhibition: 57%
[5]; at 50.0 µM
  growth inhibition: 88.2% (active)
[5]; at 100.0 µM
  growth inhibition: 92% (active)
[6]; at 1.2 µM
  growth inhibition: -2%
[6]; at 3.7 µM
  growth inhibition: -3%
[6]; [17]
  growth inhibition: -2%
[6]; at 11.0 µM
  growth inhibition: 1%
[6]; at 33.0 µM
  growth inhibition: 17%
[6]; [18]
  growth inhibition: 8%
[6]; at 50.0 µM
  growth inhibition: 82.7% (active)
[6]; at 100.0 µM
  growth inhibition: 84% (active)
[7]; at 1.2 µM
  growth inhibition: 4%
[7]; at 3.7 µM
  growth inhibition: 16%
[7]; at 11.0 µM
  growth inhibition: 25%
[7]; at 33.0 µM
  growth inhibition: 36%
[7]; at 100.0 µM
  growth inhibition: 99% (active)
[8]; [17]
  growth inhibition: 5%
[8]; [18]
  growth inhibition: 47%
[8]; at 50.0 µM
  growth inhibition: 96% (active)
[9]; at 1.2 µM
  growth inhibition: -4%
[9]; at 3.7 µM
  growth inhibition: -9%
[9]; at 11.0 µM
  growth inhibition: 0%
[9]; at 33.0 µM
  growth inhibition: 15%
[9]; at 100.0 µM
  growth inhibition: 52%
[10]; [17]
  growth inhibition: 2%
[10]; [18]
  growth inhibition: -5%
[10]; at 50.0 µM
  growth inhibition: 53.9%
[11]; at 1.2 µM
  growth inhibition: 2%
[11]; at 3.7 µM
  growth inhibition: 1%
[11]; [17]
  growth inhibition: 2%
[11]; at 11.0 µM
  growth inhibition: 9%
[11]; at 33.0 µM
  growth inhibition: 38%
[11]; [18]
  growth inhibition: 13%
[11]; at 50.0 µM
  growth inhibition: 88.2% (active)
[11]; at 100.0 µM
  growth inhibition: 81% (active)
[12]; at 1.2 µM
  growth inhibition: -1%
[12]; at 3.7 µM
  growth inhibition: -2%
[12]; at 11.0 µM
  growth inhibition: 2%
[12]; at 33.0 µM
  growth inhibition: 13%
[12]; at 100.0 µM
  growth inhibition: 94% (active)
[13]; at 1.2 µM
  growth inhibition: 0%
[13]; at 3.7 µM
  growth inhibition: 1%
[13]; at 11.0 µM
  growth inhibition: 11%
[13]; at 33.0 µM
  growth inhibition: 28%
[13]; at 100.0 µM
  growth inhibition: 94% (active)
[14]; at 1.2 µM
  growth inhibition: 0%
[14]; at 3.7 µM
  growth inhibition: 3%
[14]; at 11.0 µM
  growth inhibition: 12%
[14]; at 33.0 µM
  growth inhibition: 35%
[14]; at 100.0 µM
  growth inhibition: 96% (active)
[15]; [17]
  growth inhibition: 5%
[15]; [18]
  growth inhibition: 28%
[15]; at 50.0 µM
  growth inhibition: 96% (active)
[16]; at 1.2 µM
  growth inhibition: 3%
[16]; at 3.7 µM
  growth inhibition: 15%
[16]; at 11.0 µM
  growth inhibition: 28%
[16]; at 33.0 µM
  growth inhibition: 65%
[16]; at 100.0 µM
  growth inhibition: 99% (active)
